{
  "source": "ChEMBL document CHEMBL5308541",
  "about": "“MAIP: An Open-Source Tool to Enrich High-Throughput Screening Output and Identify Novel, Druglike Molecules with Antimalarial Activity” (ACS Med Chem Lett, 2023)",
  "note": "Screen size: about 4,800 compounds; about 420 (8.8%) showed an effect of 50% or more. This is one part of a sample in which strong results are shown more often than they occur.",
  "data": [
    {"test_system": "Plasmodium falciparum", "assay": "Confirmatory screen in NF54 nanoGlo assay, in single point, at 2uM, 72h", "assay_type": "functional, Erythrocyte", "details": "timepoint 72 hour", "units": {"% Inhibition": "%"}, "values": [
      {"smiles": "NC(=O)[C@]1(O)CCN(c2ccnc3ccc(Oc4ccccc4)cc23)C1", "% Inhibition": 29},
      {"smiles": "COc1cc2nc(NCC3(N4CCN(C)CC4)CCCC3)cc(C)c2cc1OC", "% Inhibition": 84},
      {"smiles": "Cc1cc(N2CCC(NCCc3c[nH]cn3)CC2)nc(-c2ccccc2)n1", "% Inhibition": 17},
      {"smiles": "c1ccc(CN2CCC(CCNC[C@@H]3CCCN4CCCC[C@H]34)CC2)cc1", "% Inhibition": 61},
      {"smiles": "CCC1(NC(=O)c2cc(C)c3ccccc3n2)CCOCC1", "% Inhibition": 10},
      {"smiles": "O=C(Nc1cnc2c(c1)COCC2)c1cc2c(OC(F)(F)F)cccc2[nH]1", "% Inhibition": 95},
      {"smiles": "Nc1nc(NCC2CCN(CCc3ccccc3)CC2)cc([C@H]2C[C@@H](N)C2)n1", "% Inhibition": 23},
      {"smiles": "c1ccc(CNc2ccc(-c3noc(C45CCCN(CCC4)C5)n3)cn2)cc1", "% Inhibition": 82},
      {"smiles": "O=C(NCc1cccc(-c2cccnc2)c1)N[C@H]1CCN(C2CCCCC2)C1", "% Inhibition": 48},
      {"smiles": "Cc1nc2ccc(CNC3CCN(c4ccc(F)c(F)c4)CC3)cc2[nH]1", "% Inhibition": 56},
      {"smiles": "CCCN(CCN1CCN(CC)CC1)c1nc(-c2ccccn2)nc2c1CCC2", "% Inhibition": 6},
      {"smiles": "CN1CCN(CCNC2CCN3CCCC3C2)C(c2ccccc2)C1", "note": "(stereo unspecified)", "% Inhibition": 32},
      {"smiles": "CC1(N2CCC2)CCC(NC[C@H]2CCN(Cc3ccccc3)C2)CC1", "note": "(stereo partly specified)", "% Inhibition": 66},
      {"smiles": "c1ccc(-c2ccnc(C3CCN(CC45CNCC4C5)CC3)n2)cc1", "note": "(stereo unspecified)", "% Inhibition": 94},
      {"smiles": "c1ccc2c(CNCCC3CCN(c4ccncc4)CC3)csc2c1", "% Inhibition": 77},
      {"smiles": "COc1ccc(CNCc2cc3ccccc3[nH]2)cc1CN(C)C", "% Inhibition": 59},
      {"smiles": "CCOc1ccc2nc(CN(CC)CC3CCN(C4CCN(C)CC4)CC3)ccc2c1", "% Inhibition": 82},
      {"smiles": "CCNc1nc(C)cc(Nc2ccc(NC(=O)Nc3ccc(F)cc3F)cc2)n1", "% Inhibition": 98},
      {"smiles": "CCN1CCC(N2CCC(C(=O)NCCc3ccc(OC(F)(F)F)cc3)CC2)CC1", "% Inhibition": 48},
      {"smiles": "N#Cc1ccc(N2C[C@H](COCC3CC3)C3(CCN(Cc4cccc(O)c4)CC3)C2)cc1C(F)(F)F", "% Inhibition": 80},
      {"smiles": "Oc1ccc(OC(F)(F)F)cc1-c1ccc2nccn2n1", "% Inhibition": 83},
      {"smiles": "CC(CNc1nc(NCC(C)N2CCOCC2)c2cc(Cl)ccc2n1)N1CCOCC1", "note": "(stereo unspecified)", "% Inhibition": 87},
      {"smiles": "CC(C)CCOc1ccc2[nH]c(-c3cc(N4CCC[C@@H]4CS(C)(=O)=O)ccn3)cc2c1", "% Inhibition": 99},
      {"smiles": "CCc1ccc2ncnc(NCCCN3CCN(CCO)CC3)c2c1", "% Inhibition": 43},
      {"smiles": "COCCN1CC[C@H](CN(C)c2ccnc3cc(Cl)ccc23)C1", "% Inhibition": 98},
      {"smiles": "Cn1cc(-c2cncc(C(=O)NC3CCN(c4cccc(F)c4)CC3)c2)cn1", "% Inhibition": 51},
      {"smiles": "COc1ccc2nc3cc(Cl)ccc3c(O)c2c1", "% Inhibition": 57},
      {"smiles": "CCN(C)CC1CCN(c2nc(NCCOC)nc(N3CCC(CN(C)CC)C3)n2)C1", "note": "(stereo unspecified)", "% Inhibition": 1},
      {"smiles": "CCOc1ccc2nc(N3CCC(N4CCC([C@H](O)c5cccnc5)CC4)CC3)nc(C)c2c1", "% Inhibition": 29},
      {"smiles": "Nc1ccnc(-c2cccc3[nH]ccc23)c1", "% Inhibition": 6},
      {"smiles": "OC[C@H](CNCc1cc2ccc(F)cc2[nH]1)c1ccccc1Cl", "% Inhibition": 72},
      {"smiles": "CN1CCN(CCCCNC2CC3CCC(C2)N3Cc2ccccc2)CC1", "note": "(stereo unspecified)", "% Inhibition": 34},
      {"smiles": "NCC1(O)CCN(c2ccnc3cc(F)c(Cl)cc23)CC1", "% Inhibition": 94},
      {"smiles": "CCN1CCC[C@H](Nc2cccc(-n3ccnc3)n2)C1", "% Inhibition": 33},
      {"smiles": "Nc1cc(N2CCC(c3nc4cc(F)ccc4[nH]3)CC2)nc(N2CCOCC2)n1", "% Inhibition": 39},
      {"smiles": "CN(C)CCN1CCC(CNCc2ccc3ncccc3c2)CC1", "% Inhibition": 5},
      {"smiles": "O=C(NCc1ccc(N2CCNCC2)c(F)c1)c1ccc(-c2noc(C(F)(F)F)n2)cc1", "% Inhibition": 57},
      {"smiles": "COc1ccc(-c2cc(C(=O)Nc3ccc(N4CCN5CCCC5C4)cc3)c3c(C)noc3n2)cc1", "note": "(stereo unspecified)", "% Inhibition": 41},
      {"smiles": "Cc1cc(NCCCN2CCC[C@H](O)C2)c2cc(F)ccc2n1", "% Inhibition": 28},
      {"smiles": "CC(C)c1ccc(-c2nc(CN3CCCCC3)cc(CN3CCCCC3)c2O)cc1", "% Inhibition": 93},
      {"smiles": "COCCN1CCC[C@H](CNCc2cnn(-c3ccc4ccccc4c3)c2)C1", "% Inhibition": 12},
      {"smiles": "O[C@@H](CNCc1cc2cc(Cl)c(Cl)cc2[nH]1)c1ccc(F)cc1", "% Inhibition": 79},
      {"smiles": "C[C@@H](CNC1CCN(C2CCN(C)CC2)CC1)c1cccc(Cl)c1", "% Inhibition": 98},
      {"smiles": "N[C@H]1CC[C@@H](NC2CCN(c3ccc(F)c(F)c3)CC2)CC1", "% Inhibition": 45},
      {"smiles": "CCOc1cc(C(=O)NC2CCN(CC3CCCC3)CC2)cc(-c2ccccc2)c1OC", "% Inhibition": 95},
      {"smiles": "CC1CN(c2ccccc2NC(=O)c2ccc(-c3cnco3)cc2)CC(C)O1", "note": "(stereo unspecified)", "% Inhibition": -6},
      {"smiles": "Cc1nc(N2CCN(C)CC2)cc(N2CCN(S(=O)(=O)c3ccccc3C(F)(F)F)CC2)n1", "% Inhibition": 67},
      {"smiles": "COc1ccc2cc(NC(=O)c3cc(-c4c(C)nn(C)c4C)[nH]n3)cnc2c1", "% Inhibition": 73},
      {"smiles": "Cc1c(CN2CCC(O)(Cn3ccnc3)CC2)[nH]c2c(Cl)cccc12", "% Inhibition": 96},
      {"smiles": "Cc1ccc2nccc(N3CCC(N4CCC(O)CC4)CC3)c2c1", "% Inhibition": 10},
      {"smiles": "Cc1nc(-c2ccccn2)nc(NC2CCN(CC(F)F)CC2)c1C", "% Inhibition": 35},
      {"smiles": "Cc1cc(C)c(CN2CCN(C)CC2)cc1CNCCCn1ccnc1C", "% Inhibition": 38},
      {"smiles": "COC(=O)c1cn(CCNc2ccnc3cc(Cl)ccc23)cc2c(O)nnc1-2", "% Inhibition": 95},
      {"smiles": "OC1CN(Cc2cnc(C3CCCCC3)nc2)CCC1Nc1ncccn1", "note": "(stereo unspecified)", "% Inhibition": 1},
      {"smiles": "COc1ccnc(NCCCc2nc(-c3ccncc3)cs2)n1", "% Inhibition": 65},
      {"smiles": "CCCN1CCC(Nc2cc(C)nc3ccccc23)CC1", "% Inhibition": 77},
      {"smiles": "COc1ccc2[nH]cc(-c3ccc(N)nc3)c2c1", "% Inhibition": -7},
      {"smiles": "CCN(Cc1[nH]c2ccc(Cl)cc2c1C)CC1CCN(C2CCN(C)CC2)CC1", "% Inhibition": 89},
      {"smiles": "Cc1noc(-c2ccnc(NC[C@@H](c3ccccn3)N3CCOCC3)c2)n1", "% Inhibition": 93},
      {"smiles": "CN1CCC(N2CCC(NC(=O)c3ccc(S(=O)(=O)N(C)C4CCCCC4)cc3)CC2)CC1", "% Inhibition": 44},
      {"smiles": "c1cc(CN2CCN(c3cc(N4CCN(Cc5ccncc5)CC4)ncn3)CC2)ccn1", "% Inhibition": 0},
      {"smiles": "CCOc1cccc(N2CCN(C(=O)c3cc(-c4ccc(F)cc4)[nH]n3)CC2)n1", "% Inhibition": 32},
      {"smiles": "CCCc1cccc(CNC2CCN(C3CCN(C)CC3)CC2)c1", "% Inhibition": 58},
      {"smiles": "CN1CCC(Oc2ccc(NC(=O)c3cn4ccnc4s3)cn2)CC1", "% Inhibition": 86},
      {"smiles": "O[C@H]1CCN(Cc2cccc(NCc3cn4ccnc4s3)c2)C1", "% Inhibition": 38},
      {"smiles": "CCOc1cc2nccc(N3C[C@H]4CN(C)C[C@H]4C3)c2cc1OCC", "% Inhibition": 98},
      {"smiles": "FC(F)(F)c1ccc(N2CCC[C@H](NC3CCN(Cc4ccco4)CC3)C2)nc1", "% Inhibition": 21},
      {"smiles": "Cn1cncc1[C@@H]1CNC[C@H]1CNC(=O)c1ccccc1NC1CCCCC1", "% Inhibition": 79},
      {"smiles": "c1cc(CNC2CCN(C[C@H]3CCOC3)CC2)c2cc[nH]c2c1", "% Inhibition": -7},
      {"smiles": "CC(C)(C)n1ncc2c(NCc3ccc4cccnc4c3O)ncnc21", "% Inhibition": 27},
      {"smiles": "O=C1CN(C(=O)c2ccnc3ccccc23)CCN1Cc1ccccc1F", "% Inhibition": 53}
    ]}
  ]
}
